Data as given in PubChem BioAssay (NCI).
About 79,000 compounds went through this panel and 15% of them were active in at least one assay; those are over-represented in the sample as a whole. Calls of active or inactive are those of the source. Rule as the data show it: active = growth inhibition above about 70%; inactive = the rest.

Assays:
[1] = NCI Yeast Anticancer Drug Screen. Data for the rad50 strain (AID 155);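 also: 0% = growth of vehicle-only cultures of the same strain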; details: S. cerevisiae rad50 strain growth inhibition, stronger effect = higher value
In short: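 DNA repair mutant yeast, compound exposure, growth read-out; inhibition is taken relative to vehicle.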

[2] = NCI Yeast Anticancer Drug Screen. Data for the mec2-1 strain (AID 157); details: S. cerevisiae mec2-1 strain, stronger effect = higher value
In short: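 mec2-1 yeast strain, carrying an alteration in DNA damage repair or cell cycle control, was exposed to compounds; growth inhibition was measured relative to vehicle-treated controls.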

[3] = NCI Yeast Anticancer Drug Screen. Data for the sgs1 mgt1 strain (AID 161);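 also: 0% = growth of cultures given vehicle only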; details: S. cerevisiae sgs1 mgt1 strain, stronger effect = higher value
In short: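 Yeast cells carrying a defined DNA-repair defect were exposed to test compounds. Growth inhibition was measured relative to vehicle-treated controls.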

[4] = NCI Yeast Anticancer Drug Screen. Data for the cln2 rad14 strain (AID 165);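 also: 0% = growth equal to vehicle treated cultures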; details: S. cerevisiae cln2 rad14 strain, stronger effect = higher value
In short: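 Yeast carrying cln2 and rad14 alterations (cell cycle control and DNA damage repair) were exposed to compounds. Growth inhibition was measured against vehicle-treated controls.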

[5] = NCI Yeast Anticancer Drug Screen. Data for the bub3 strain (AID 167); details: S. cerevisiae bub3 mutant strain, stronger effect = higher value
In short: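 In this screen, a yeast mutant lacking normal mitotic checkpoint function is challenged with compound. Relative growth versus vehicle gives the inhibition value.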

[6] = NCI Yeast Anticancer Drug Screen. Data for the mlh1 rad18 strain (AID 175); details: S. cerevisiae mlh1 rad18 strain growth inhibition, stronger effect = higher value
In short: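 Growth inhibition of the yeast strain was measured after compound exposure and expressed relative to vehicle-treated controls. The strain carries defined defects in DNA damage repair.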

[7] = at 5.0 µM (retest, dose inferred, filed as 0.5)
[8] = at 50.0 µM (retest, dose inferred, filed as 5.0)

Measured: growth inhibition

CCCCCCCCCCCCCCCCNCCCCCCCC(=O)O
inactive: [1]; [7] -1% | [1]; [8] 64% | [2]; [7] 4% | [2]; [8] 49% | [2]; at 50.0 µM 35.2% | [3]; [7] 14% | [4]; [7] 7% | [4]; [8] 26% | [5]; [7] 6% | [5]; at 50.0 µM 39.2% | [6]; [7] 2% | [6]; [8] 66%
active: [1]; at 50.0 µM 75% | [3]; [8] 92% | [3]; at 50.0 µM 75.9% | [4]; at 50.0 µM 72% | [5]; [8] 73% | [6]; at 50.0 µM 74.5%

O=C(c1ccc(O)cc1)c1ccccc1O
inactive: [1]; [7] 6% | [1]; at 50.0 µM 63.8% | [2]; [7] -7% | [2]; [8] 23% | [2]; at 50.0 µM 37.2% | [3]; [7] -2% | [3]; [8] 14% | [3]; at 50.0 µM 44.4% | [4]; [7] -1% | [4]; [8] 3% | [4]; at 50.0 µM -7.55% | [5]; [7] 45% | [5]; [8] 41% | [5]; at 50.0 µM 17.9% | [6]; [7] -2% | [6]; [8] 23% | [6]; at 50.0 µM 51.6%
active: [1]; [8] 76%

Cc1cc(Cl)c(C(C)C)cc1O
inactive: [1]; [7] 17% | [1]; [8] 62% | [1]; at 50.0 µM 53.2% | [2]; [7] -4% | [2]; [8] 61% | [2]; at 50.0 µM 48.2% | [3]; [7] 3% | [3]; [8] 55% | [3]; at 50.0 µM 48.6% | [4]; [7] 2% | [4]; [8] 51% | [4]; at 50.0 µM 45% | [5]; [7] 7% | [5]; [8] 55% | [5]; at 50.0 µM 24.4% | [6]; [7] 8% | [6]; [8] 58% | [6]; at 50.0 µM 63.4%

Cc1cc(NCCCCCCCCCC[n+]2c(C)cc(N)c3ccccc32)c2ccccc2n1
active: [1]; [7] 71% | [1]; [8] 99% | [1]; at 50.0 µM 89.8% | [2]; [7] 94% | [2]; [8] 99% | [2]; at 50.0 µM 92.2% | [3]; [7] 97% | [3]; [8] 99% | [3]; at 50.0 µM 91.5% | [4]; [7] 95% | [4]; [8] 99% | [4]; at 50.0 µM 90% | [5]; [7] 96% | [5]; [8] 99% | [5]; at 50.0 µM 90.9% | [6]; [7] 95% | [6]; [8] 99% | [6]; at 50.0 µM 90.6%

CC(=O)Oc1ccc(C)cc1C(C)(C)C
active: [6]; at 50.0 µM 74.2%
inactive: [1]; [7] -1% | [1]; [8] 0% | [1]; at 50.0 µM 57.6% | [2]; [7] 1% | [2]; [8] -4% | [2]; at 50.0 µM 54.8% | [3]; [7] -2% | [3]; [8] -2% | [3]; at 50.0 µM 59.1% | [4]; [7] 1% | [4]; [8] -1% | [4]; at 50.0 µM 28.7% | [5]; [7] 0% | [5]; [8] -7% | [5]; at 50.0 µM 59.3% | [6]; [7] -1% | [6]; [8] 0%

Nc1ccc2nnnn2c1
active: [1]; [8] 72% | [3]; [8] 76% | [5]; [8] 78% | [6]; [8] 91% | [6]; at 50.0 µM 70.5%
inactive: [1]; [7] 0% | [1]; at 50.0 µM 24.5% | [2]; [7] -2% | [2]; [8] 19% | [2]; at 50.0 µM 38% | [3]; [7] 9% | [3]; at 50.0 µM 46.8% | [4]; [7] 3% | [4]; [8] 27% | [4]; at 50.0 µM 31.2% | [5]; [7] 10% | [5]; at 50.0 µM 5.8% | [6]; [7] 14%

Cc1ccc(O)c(Cc2cccc(Cl)c2)c1
active: [1]; [8] 99% | [1]; at 50.0 µM 99.3% | [2]; [8] 99% | [2]; at 50.0 µM 99.5% | [3]; [8] 99% | [3]; at 50.0 µM 99.5% | [4]; [8] 99% | [4]; at 50.0 µM 99% | [5]; [8] 99% | [5]; at 50.0 µM 99.3% | [6]; [8] 99% | [6]; at 50.0 µM 99.2%
inactive: [1]; [7] -2% | [2]; [7] -7% | [3]; [7] -2% | [4]; [7] -21% | [5]; [7] -22% | [6]; [7] 0%

CCCCCCc1ccc(O)c(Cl)c1
active: [1]; at 50.0 µM 98.8% | [2]; at 50.0 µM 94% | [3]; at 50.0 µM 77.3% | [6]; at 50.0 µM 89.6%
inactive: [1]; [7] 0% | [1]; [8] 28% | [2]; [7] 0% | [2]; [8] 15% | [3]; [7] -1% | [3]; [8] 15% | [4]; [7] -4% | [4]; [8] -3% | [4]; at 50.0 µM 44.1% | [5]; [7] -5% | [5]; [8] -8% | [5]; at 50.0 µM 57.4% | [6]; [7] 0% | [6]; [8] 19%

CC1(C)CC(=O)C2=C(C1)OC1=C(CC(C)(C)CC1=O)C2c1ccccc1[N+](=O)[O-] (stereo not given)
inactive: [1]; [7] 22% | [1]; [8] 22% | [1]; at 50.0 µM -21.8% | [2]; [7] 16% | [2]; [8] 12% | [2]; at 50.0 µM -13.3% | [3]; [7] 25% | [3]; [8] 19% | [3]; at 50.0 µM -13.5% | [4]; [7] 23% | [4]; [8] 41% | [4]; at 50.0 µM -7.3% | [5]; [7] 9% | [5]; [8] 5% | [5]; at 50.0 µM -17.6% | [6]; [7] 24% | [6]; [8] 27% | [6]; at 50.0 µM -17.1%

CC(C)C[C@H](NC(=O)[C@H](Cc1ccccc1)NC(=O)c1cnccn1)B(O)O
inactive: [1]; [7] 55% | [1]; at 50.0 µM 55.8% | [2]; [7] 33% | [2]; at 50.0 µM 30.4% | [3]; [7] 52% | [3]; at 50.0 µM 60.9% | [5]; [7] 69% | [6]; [7] 55% | [6]; at 50.0 µM 66.7%
active: [1]; [8] 87% | [2]; [8] 70% | [3]; [8] 78% | [4]; [7] 76% | [4]; [8] 94% | [4]; at 50.0 µM 72.9% | [5]; [8] 90% | [5]; at 50.0 µM 72.6% | [6]; [8] 79%
